According to PubChem BioAssay (NCI):
Where “and” joins values, the source holds several entries; their conditions need not be identical. Identical values can stand only once. The panel holds about 79,000 compounds, 15% with a hit somewhere; the sample as a whole holds those more often. Calls of active or inactive are those of the source. No stated cut-off is given here; in the data, active means growth inhibition above about 70%; inactive means the rest.

How the values were obtained:
[1] = NCI Yeast Anticancer Drug Screen. Data for the rad50 strain (AID 155);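 further: 0% = growth of vehicle-only cultures of the same strain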; details: S. cerevisiae rad50 strain growth inhibition, active compounds read high; at 50.0 µM unless noted
Procedure, shortened: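 Compounds were tested on a yeast strain with an engineered DNA damage repair alteration; the reported value is growth inhibition normalised to vehicle treatment.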

[2] = NCI Yeast Anticancer Drug Screen. Data for the mec2-1 strain (AID 157); details: S. cerevisiae mec2-1 strain, active compounds read high; at 50.0 µM unless noted
Procedure, shortened: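 Cells of the genetically defined mec2-1 yeast strain are incubated with test compound. Inhibition of growth is calculated against vehicle-treated controls.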

[3] = NCI Yeast Anticancer Drug Screen. Data for the cln2 rad14 strain (AID 165);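 further: 0% = growth equal to vehicle treated cultures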; details: S. cerevisiae cln2 rad14 strain, active compounds read high; at 50.0 µM unless noted
Procedure, shortened: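 The screen exposed genetically defined yeast (cln2 rad14) to test compounds and scored growth inhibition relative to vehicle-treated controls.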

[4] = NCI Yeast Anticancer Drug Screen. Data for the bub3 strain (AID 167); details: S. cerevisiae bub3 mutant strain, active compounds read high; at 50.0 µM unless noted
Procedure, shortened: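 Growth of a checkpoint-deficient yeast mutant is measured after compound exposure. Values represent inhibition relative to vehicle.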

[5] = NCI Yeast Anticancer Drug Screen. Data for the mlh1 rad18 strain (AID 175); details: S. cerevisiae mlh1 rad18 strain growth inhibition, active compounds read high; at 50.0 µM unless noted
Procedure, shortened: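 Compound-treated yeast growth, normalised to vehicle controls. Strain bears defined DNA repair mutations.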

[6] = NCI Yeast Anticancer Drug Screen. Data for the sgs1 mgt1 strain (AID 161);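 further: 0% = growth of cultures given vehicle only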; details: S. cerevisiae sgs1 mgt1 strain, active compounds read high; at 50.0 µM unless noted
Procedure, shortened: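 Read-out: growth inhibition vs vehicle controls. Cells: mutant yeast strain deficient in DNA damage repair.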

Measured: growth inhibition

Clc1nn2cnnc2c2ncccc12
inactive: [1] 2.8% | [2] -0.45% | [3] -13.3% | [4] 15.2% | [5] 16.4%

COC(=O)c1nnn(-c2ccc(Cl)cc2C)c1C(=O)c1ccc(OC)cc1
inactive: [1] -33.4% | [2] 0.95% | [3] -2.45% | [4] -9.1% | [5] -20.2%

Nn1c(-c2ccccc2)nc2ccc(Br)cc2c1=O
inactive: [1] 0.95% | [2] 7.55% | [3] 24.8% | [4] 7.95% | [5] 43.5%

CN(C)c1ccc(C(=O)Cc2ccc3ccccc3n2)cc1
active: [1] 98.7% | [2] 99.2% | [3] 98.2% | [4] 98.9% | [5] 98.9%

CSc1nc2c([nH]1)c(=O)n(C)c(=S)n2C
inactive: [1] 4.95% | [2] 6.05% | [3] 12.1% | [4] 0.4% | [5] -4.25%

CCCCCC=C(c1cc(Cl)c(OC)c(C(N)=O)c1)c1cc(Cl)c(OC)c(C(N)=O)c1
inactive: [1] -20.1% | [2] -9.35% | [3] -92.9% | [4] 5.5% | [5] -13.9%

CC(C)(C)c1ccncc1
inactive: [1] 8.45% | [2] 16.1% | [3] -10.2% | [4] 5.15% | [5] -4.65%

CCSC(SCC)C(NC(C)=O)C(O)C(O)C(O)CO (stereo unspecified)
inactive: [1] 28.7% | [2] 3.45% | [3] 12.7% | [4] 15.2% | [5] 21.4%

O=C(O)c1ccccc1S(=O)Cc1ccc(Br)cc1 (stereo unspecified)
inactive: [1] -10.6% | [2] -10.6% | [3] -6.1% | [4] -0.3% | [5] 3.5%

O=C(Nc1ccccc1)Nc1ccc([N+](=O)[O-])cc1[N+](=O)[O-]
inactive: [1] 25.5% | [2] 5.95% | [3] 19.7% | [4] 11.9% | [5] 20.6%

O=C1CCCNC(=O)N1
inactive: [1] -11.2% | [2] 20.1% | [3] 4.35% | [4] 1.95% | [5] -5.3%

Clc1cccc(Nc2ncnc3nc[nH]c23)c1
inactive: [1] 7.15% | [2] 0.25% | [3] -12.2% | [4] -12.9% | [5] 0.5%

Cc1nc2[nH]c(=O)[nH]c(=O)c2s1
inactive: [1] -5.65% | [2] 4.15% | [3] -6.6% | [4] -10.8% | [5] -2.35%

CC(=O)C[n+]1ccccc1
inactive: [1] -9.85% | [2] -9% | [3] 3.75% | [4] 15.6% | [5] 14.2%

S=C(S)Nc1cccc2ccccc12
inactive: [1] -14.4% and 11.2% | [2] -13.9% and -10.2% | [5] -16.2% and 14.3%

C=C(C)C(=O)O[C@H]1[C@H]2[C@H](OC(=O)[C@H]2C)[C@H](O)[C@@H](C)[C@@H]2C=CC(=O)[C@]21C
inactive: [1] 31.3% | [2] 30.5% | [3] 47.2% | [4] 57.4% | [5] -31.1%

Cc1ccc(S(=O)(=O)NC(=O)NNc2ccc(F)cc2)cc1
inactive: [1] 2.5% | [2] 2.15% | [3] 17.9% | [4] -12.1% | [5] 42.5%

O=C(CCl)Oc1ccc(C(=O)O)cc1
inactive: [1] -1.1% | [2] -3.55% | [3] -3.65% | [4] 0.85% | [5] -6.7%

Cc1c([N+](=O)[O-])cc(C(C)(C)C)c(OC(=O)c2ccccc2)c1[N+](=O)[O-]
inactive: [1] 41.5% | [2] 24.7% | [3] 16.3% | [4] 25.4% | [5] 20.4%

COc1ccc(/C=N/N2CN(C(C)C(=O)O)B(NCCC(C)C)N=C2N)cc1OC (stereo unspecified)
inactive: [1] -0.5% | [2] -10.3% | [3] 6.3% | [4] 29.2% | [5] -4.1%

CCOC(=O)/C(=C\c1ccccc1)c1ccccc1
inactive: [1] 7.15% | [2] 5.5% | [3] 7.85% | [4] 27.1%

C=C1CC(COc2ccc3c(C)c(Cl)c(=O)oc3c2)(c2ccccc2)OC1=O (stereo unspecified)
inactive: [1] 19% | [2] 20.4% | [3] 37.5% | [4] 18.8% | [5] 37.6%

CCOC(=O)C(C)N1C(=O)c2ccccc2C1=O (stereo unspecified)
inactive: [1] 6.4% | [2] -20.4% | [3] 13.3% | [4] 21.4%

Nc1ccccc1[N+](=O)[O-]
inactive: [1] -14.4% | [6] -14.7% | [3] -15.7% | [4] 1.5% | [5] -1.55%

Oc1[nH]c2ccccc2c1N=NC(=S)Nc1ccccc1
inactive: [1] 12.6% | [6] -2.3% | [3] -13.1% | [4] -11.4% | [5] -4.75%

C(=C/c1ccccc1)/c1ccccc1
inactive: [1] -6.45% | [6] -25.6% | [3] 8.85% | [4] -2.65% | [5] -2.15%

Brc1ccc(-c2ccccc2)cc1
inactive: [1] 28.8% | [6] 17.2% | [3] 15.1% | [4] 8.9% | [5] 21.4%

O=S(=O)(O)CCCOC1COc2ccccc2OCCOCCOc2ccccc2OC1
inactive: [1] -0.65% | [6] -15.5% | [3] -6.45% | [4] -4.1% | [5] -7.55%

CCOC(=O)c1c(-c2ccccc2)csc1NS(=O)(=O)c1ccc(C)cc1
active: [1] 81.8% | [6] 87% | [3] 82.3% | [4] 81.8% | [5] 90.6%

Cc1ccc(NC(=O)CCS)cc1
inactive: [1] -1.75% | [6] 9.5% | [3] 2.1% | [4] -13.2% | [5] 15.9%

COc1c(O)cc2c(c1O)C1OC(CO)C(O)C(O)C1OC2=O (stereo unspecified)
inactive: [1] -4.3% | [6] -3.85% | [3] 19.1% | [4] -20.8% | [5] 0.5%

CCC1([N+](=O)[O-])COC(CCc2ccccc2)OC1 (stereo unspecified)
inactive: [1] 6.3% | [6] 10.8% | [3] -30.1% | [4] -0.25% | [5] -19.9%
